# Among all 320,000 compounds or so, about 2,100 (0.66%) were called active. Another 53% or so got no clear call; they are omitted. Calls come from the whole dose curve; as a rule, active = well fitted inhibition curve with a large enough effect in the signal ratio, with a control signal flat (not every such curve was filed as active); inconclusive = small, poorly fitted or top-dose-only effect, or effect the other way, or a change in a side signal; inactive = flat fitted curve, though single readings scatter; the % refers to the signal ratio. The sample as a whole holds a higher share of actives than the screen did.
# Experiment: qHTS Assay for Lipid Storage Modulators in Drosophila S3 Cells;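 for cell number change: cells counted by Cell Tracker Red CMTPX staining in the red channel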; for lipid storage change, negative = inhibition: % is set by controls: 0 for no effect and ±100 for the full control effect
# Conditions: BODIPY lipid droplet fluorescence, 18-24 h, cells fed with added oleic acid; cell number change: measured here: cell count max response; series mostly up to 46.1 µM; lipid storage change, negative = inhibition: at the top concentration
# Description: NIH Molecular Libraries Probe Production Centers Network [MLPCN] NIH Chemical Genomics Center [NCGC] MLPCN Grant: 1 R03 MH085686-01 Assay Submitter (PI): Beller, Mathias; Max-Planck-Institut fur Biophysikalische Chemie NCGC Assay Overview: Storing lipids as a reservoir for energy or the anabolism of elementary metabolites is a common feature of probably all cells and is conserved from bacteria to humans. The universal cellular lipid storage organelle is the so-called lipid storage droplet (LD). Although ubiquitous, LDs share a simple structure composed of a hydrophobic core that harbors the storage lipids, which is shielded by a droplet-specific phospholipid monolayer to which proteins are attached. The current model of LD biogenesis involves an incorporation of the lipid core into the membrane leaflets of the endoplasmic reticulum (ER) followed by a subsequent budding-like maturation of a LD, which ultimately pinches off. Once released, LD volume can increase by localized lipogenesis or fusion of existing droplet. Storage lipids are re-mobilized enzymatically by lipase activity. Lipase regulation in the adipocyte is heavily studied and involves multiple components including catecholamine signaling, the LD-associated proteins Perilipin and comparative gene identification (CGI-58) and at least two lipases named hormone sensitive lipase (HSL) and adipocyte triglyceride lipase (ATGL). LD regulation outside of the adipocyte is poorly understood and only few components are known. However, there is an urgent need to learn more about ectopic fat depots as mislocalized storage of lipids, for example in the liver or muscle, is an eminent health problem associated with insulin resistance or the metabolic syndrome. We developed a laser-scanning cytometer assay to enable 1,536-well screening and combined the results of the small molecules screen with an RNAi database based on lipid storage.
# Triacsin C (Sigma-Aldrich T-4540), an inhibitor of long-chain fatty acyl CoA synthetase that blocks synthesis of triglycerides, was used as a positive control for lipid under-storage. A total of 23 nL of compound solution of different concentrations were transferred to the assay plates using a Kalypsys pin tool equipped with a 1,536-pin array containing 10-nL slotted pins (FP1S10, 0.457-mm diameter, 50.8 mm long; V&P Scientific). One microliter of oleic acid (400 uM) was added, and the plate was lidded with stainless steel rubber gasket lined lids containing pinholes. […] Fluorescence was detected by excitation of the fluorophores with a 488-nm laser on an Acumen Explorer (TTP Lab Tech). The total intensity in channel 2 (500-530 nm) reflected lipid droplet accumulation. Cells were detected using channel 3 (575-640 nm) with 5-um width and 100-um depth filters. The ratio of the number of objects in PMT channel 2 over the number of objects in PMT channel 3 was also calculated. Percent activity was computed relative to an internal control (100% inhibited lipid droplet deposition due to the presence of 20 uM Triacsin C), which was added to 32 wells/plate.
# Potency is the fitted concentration of half-maximal effect.
Structure (SMILES),"lipid storage change, negative = inhibition",cell number change [%],outcome,Potency
O=C1CC(c2ccco2)CC(O)=C1C=Nc1ccccc1-c1ccccc1 (stereo not drawn),,5.01,inactive,
CC(C)=CC(O)C/C(C)=C/COc1ccc2ccc(=O)oc2c1 (stereo not drawn),,-2.96,inactive,
CC12CC3(C)CC(C)(C1)CC(C(=O)NC(=S)N1CCCC1)(C2)C3,0.446% (inactive),-0.792,,
Cc1ccc(C2(C)NC(=O)N(CC(=O)Nc3ccc4c(c3)CCC4)C2=O)cc1 (stereo not drawn),,-12.5,inactive,
CCOC(=O)C1CCCN(C(=O)C2CCN(c3nnc(-n4cccc4)s3)CC2)C1 (stereo not drawn),,-17.4,,16.4 µM (active)
CC(=O)c1ccc(OC(C)C)c(CN2CCCCC2)c1,-11.4% (inactive),-4.17,,
Cc1cccc(N2CCN(C(=O)C3(S(=O)(=O)c4ccc(Cl)cc4)CC3)CC2)c1C,8.29% (inactive),0.245,,
O=C(O)c1ccc(COc2ccc([N+](=O)[O-])cc2)o1,,,inactive,
Cc1cccc(-n2ncc3c(NCc4cccnc4)ncnc32)c1,0.0879% (inactive),-21,,
COc1ccccc1CN(C)C(=O)CN1C(=O)c2ccccc2C1=O,,14.5,inactive,
O=C(Nc1ccc(F)cc1)c1ccccc1,,,inactive,
CC(C(=O)NC1CCCCC1)N1C(=O)C2C3C=CC(C3)C2C1=O (stereo not drawn),,-1.76,,1.84 µM (active)
CCOC(=O)C1CCN(C(=O)c2ccc(N3CCCC3=O)cc2)CC1,-4.81% (inactive),2.94,,
Cn1cc(Br)c(NS(=O)(=O)c2ccc(Cl)s2)n1,,7.84,inactive,
O=C(Nc1cccc(F)c1)c1cccc(S(=O)(=O)N2CCOCC2)c1,-3.69% (inactive),-12.5,,
CC(C)(C)OC(=O)N1CCN(c2ccc(NC(=O)c3ccco3)cc2)CC1,,4.03,,3.26 µM (active)
CCCCC[C@H](O)/C=C/[C@@H]1[C@@H](C/C=C\CCCC(=O)OC)[C@@H](O)C[C@H]1O,1.11% (inactive),2.9,,
O=C(Nc1nc2c(F)cc(F)cc2s1)C1CCN(C(=O)c2ccc(F)cc2)CC1,,13.4,inactive,
CC(=O)NCCOC(=O)Nc1ccncc1,,-23.8,,18.4 µM (active)
CCOC(=O)COc1ccc2c(c1)c(C(C)=O)c(C)n2-c1ccc(OC)cc1,,,inactive,
Nc1nc(N2CCN(C(=O)c3ccco3)CC2)nc2ccccc12,3.78% (inactive),7.42,,
Cc1noc(C)c1COC(=O)c1cc(S(=O)(=O)N2CCOCC2)ccc1F,16% (inactive),4.32,,
CCN1C(=O)[C@H]2[C@@H](c3ccc(C)cc3)N3C(=O)N(c4ccccc4)C(=O)[C@@]3(CC)[C@H]2C1=O,,16.2,inactive,
CN1CCCN(C(=O)c2c(F)cccc2Cl)CC1,,-3.31,,1.64 µM (active)

Structure (SMILES),"lipid storage change, negative = inhibition",cell number change [%],outcome,Potency
O=c1[nH]c2ccccc2nc1/C=C(\O)C(F)F,9.85% (inactive),13.5,,
CC1=CN2C(=N)/C(=C/c3ccc([N+](=O)[O-])o3)C(=O)N=C2S1,,-16.4,,14.6 µM (active)
CC(NC(=O)CN(C1CCCCC1)S(C)(=O)=O)c1ccccc1 (stereo not drawn),-21.2% (inactive),-4.99,,
CC(C)(/C=N/O)N(O)C=C1C=CC(=O)C=C1,0.34% (inactive),1.11,,
Cc1ccc(N(CC(O)CN(C)C)S(=O)(=O)c2ccccc2)cc1 (stereo not drawn),,1.33,,5.17 µM (active)
COc1cccc(NC(=S)N2CCN(C(c3ccccc3)c3ccccc3)CC2)c1,,,inactive,
O=C(CSc1nnc(-c2ccc(F)cc2)o1)NC1CCCCC1,15.9% (inactive),12,,
Cc1ccc(NC(=S)N2CCN(Cc3ccccc3)CC2)c(C)c1,12.5% (inactive),7.65,,
CCOc1ccc2oc(C(=O)OCC(=O)NC(=O)NC)c(C)c2c1,-6.75% (inactive),-6.07,,
Cc1ccc(S(=O)(=O)C2(C(=O)N3CCN(c4cc(C)ccc4C)CC3)CC2)cc1,6.15% (inactive),,,
CCC1CN(C(=O)N2CCC(C(=O)NCc3ccccc3C)CC2)c2ccccc2O1 (stereo not drawn),,-0.59,,3.66 µM (active)
CCOc1ccc(CCNC(=O)c2ccc(=O)[nH]c2)cc1OCC,2.9% (inactive),0.381,,
OCCC1CN(Cc2ccncc2)CCN1C1CCCC1 (stereo not drawn),-2.02% (inactive),-1.79,,
CCC(=O)c1ccc(OCC(=O)OCC(=O)NC2CCCC2)cc1,7.81% [at 0.0737 µM] (inactive),-7.74,,
O=C(NCCN1C(=O)S/C(=C\c2ccc(Cl)c([N+](=O)[O-])c2)C1=O)C1=COCCO1,-27.2% (inactive),12.4,,
O=C(COc1ccccc1[N+](=O)[O-])N/N=C/C=C/c1ccco1,-22.2% (inactive),-6.08,,
CC(OC(=O)C1=Cc2ccccc2OC1)C(=O)NCc1ccco1 (stereo not drawn),-14.3% (inactive),,,
CCN(CC)c1ccc(/C=C(\C#N)C(N)=S)cc1,-22% (inactive),-2.75,,
COc1ccccc1NS(=O)(=O)c1ccc2oc(=S)[nH]c2c1,0.324% (inactive),9.13,,
COc1cccc(C2CC(c3cccs3)=NN2C(=O)CSc2nc3ccccc3o2)c1OC (stereo not drawn),-2.37% (inactive),8.7,,
CCOC(=O)C1=C(N)OC2=C(C(=O)CC(C)(C)C2)C1c1cccnc1 (stereo not drawn),26.8% (inactive),-4.63,,
CCOC(=O)CC(=O)CSc1nc2c(sc(=S)n2-c2ccccc2)c(=O)[nH]1,-9.14% (inactive),3.4,,
CC(C(=O)NCCc1ccc(Cl)cc1)n1c(=O)c2cccn2c2cccnc21 (stereo not drawn),,-6.73,,0.517 µM (active)

# — PubChem BioAssay AID2685 (National Center for Advancing Translational Sciences (NCATS), 2010)
